Source: PubChem BioAssay (several laboratories)
CHOP inhibitor – blocks CHOP induction under ER stress; CHO-K1 CHOP-promoter luciferase, tunicamycin-induced, 15-18 h; inhibition, % at 10 µM; 220,000 compounds, 3.8% hits; AID 2732;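 active = compounds that reduced the stress-induced luciferase reporter signal by more than about 70% of percent inhibition, limit read from the data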;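 also: 0% = tunicamycin plus vehicle and 100% = wells without tunicamycin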
WT yeast gro inh – growth inhibition of WT yeast, mitochondrial fusion screen | mitochondrial fusion phenotypic screen, WT strain | inhibition, % at 10 µM | 190,000 compounds, 2.1% hits | AID 1362; in the data active = inhibition above about 58%; tested in S. cerevisiae
RAM network inh – blocks the yeast RAM network | S. cerevisiae dse1pr::URA3 reporter, 5-FOA growth OD615, 2 d; analog-sensitive cbk1-as2 kinase mutant strain | inhibition, % at 50 µM | 190,000 compounds, 1.8% hits | AID 868;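 active = inhibition above a set limit, 3 SD over mean compound inhibition, cut at about 8.4% in these data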;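 also: 0% = DMSO-only wells with no growth and 100% = 10 µM 1-NA-PP1 full growth; inhibition rescues growth on 5-FOA so higher OD means more RAM inhibition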
L major viab – reduces viability of Leishmania major promastigotes; resazurin fluorescence viability; inhibition, % at 10 µM; 200,000 compounds, 9% hits; AID 1063; in the data active = inhibition above about 50%;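 also: promastigotes grown with compound for 44 hours at 28 °C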
Starred values were filed as active, the others as inactive; / = not tested or not shown. Rows were chosen to be rich in hits. Some 13% of all compounds tested hit in one or more screens of this group.

SMILES	CHOP inhibitor	WT yeast gro inh	RAM network inh	L major viab
COc1c(S(=O)(=O)N2CCN(c3ccc(F)cc3)CC2)ccc(Cl)c1Cl	33.3	42.2	5.0	-1.2
Cc1ccc(S(=O)(=O)NC2=C(N3CCN(c4ccccc4F)CC3)C(=O)c3ccccc3C2=O)cc1	40.3	54.4	5.2	96.2*
O=[N+]([O-])c1nn(-c2ccc3c(c2)OCCO3)n(O)c1=NCc1ccc(F)cc1	10.9	7.3	3.8	96.9*
COc1ccccc1N1CCN(CC(O)c2ccc3cc[nH]c3c2)CC1 (stereo unspecified)	1.4	11.4	1.4	89.2*
O=C(CSc1nnc(CNc2ccc(F)cc2)o1)c1ccccc1	18.0	-1.1	2.1	-3.2
O=C(OCc1cncs1)c1cccs1	-11.4	-9.8	0.9	-5.2
Nc1cc(C(=O)c2ccccc2)ccc1N1CCOCC1	6.7	-17.9	1.8	53.7*
CCOC(=O)N1CCN(S(=O)(=O)c2ccc(C)c(C)c2C)CC1	13.5	-7.7	-0.3	-0.6
C=CCSc1ncnc2sc(C)c(C)c12	27.0	7.4	2.0	54.4*
C[C@H](NC(=O)c1[nH]cnc1C(=O)Nc1ccccc1)C(=O)OC(C)(C)C	48.2	/	/	/
O=C(NC1CCCc2ccccc21)C1CCN(S(=O)(=O)c2ccccc2F)CC1 (stereo unspecified)	2.4	25.6	0.7	85.3*
COc1cc(NC(=O)[C@@H](NC(=O)c2ccco2)C(C)C)c(OC)cc1NC(=O)c1ccccc1	-0.4	-9.4	4.3	5.4
O=C(CSc1nnc(Cn2c(=O)sc3ccccc32)n1-c1ccccc1)Nc1nccs1	51.4	9.1	3.4	2.5
CCN(CC)C(=S)SCC(=O)c1ccc(F)cc1	-23.9	-22.4	-1.2	78.2*
Cc1ccccc1OCCOCCN1CCCCCC1	28.6	-2.8	1.1	98.6*
CN(C)c1nc(Nc2ccc(Cl)cc2)nc(OCC#N)n1	72.6*	-12.1	0.3	21.8
CCn1ccnc1CN1CCc2c([nH]c3ccccc23)C1C(C)(C)C (stereo unspecified)	4.9	57.2	0.4	52.4*
N#CC1=C(N)NC(SCC(=O)c2ccc(Br)cc2)=C(C#N)C12CCCCC2	32.4	78.2*	4.0	99.9*
CCOC(=O)C1=NN(c2ccc(C)cc2)CC1C(=O)OC (stereo unspecified)	15.1	-24.1	-0.1	-5.1
O=C(c1ccccn1)N(c1ccccc1)C1(C(=O)NC2CCCCC2)CCCCC1	19.0	-8.0	5.3	-0.8
CCOCCCNS(=O)(=O)c1ccc(NC(=O)CN2C(=O)c3ccccc3C2=O)cc1	-10.0	7.0	1.6	-4.2
Cc1nnc(SCc2ccccc2CSc2nnc(C)s2)s1	-5.9	5.9	1.4	4.7
COc1ccc(OC2C(=O)N(Cc3ccc(F)cc3)C2c2ccc(OC)c(OC)c2)cc1 (stereo unspecified)	-26.5	-0.1	3.1	5.5
Cc1noc(C)c1C(=O)Nc1nc(C23CC4CC(CC(C4)C2)C3)cs1	83.1*	16.6	1.8	-6.0
COc1ccc(Cl)cc1Nc1nc(-c2sc(NC(=O)c3ccccc3)nc2C)cs1	11.9	26.3	6.5	41.1
SMILES	CHOP inhibitor	WT yeast gro inh	RAM network inh	L major viab
COc1cc(N2CCCC2)c(OC)cc1/C=C1/NC(=S)NC1=O	11.5	6.9	4.9	96.4*
Cc1c(C(=O)OC(C)C)sc(N)c1C(=O)OC(C)C	81.7*	-12.7	3.3	-0.7
CN(N)C(=S)Nc1ccc(Cl)cc1	6.1	-1.7	2.9	22.0
S=C(Nc1ccccc1)Nc1nc2ccccc2n1CCOc1ccc(Cl)cc1	-31.9	1.7	3.1	66.4*
COc1ccc(Cc2noc(CN3CCCN(Cc4ccc(F)cc4)CC3)n2)cc1OC	-2.3	12.8	0.0	77.2*
COCCCNC(=S)Nc1ccccc1C	2.2	1.2	2.4	22.4
O=C(CN1CCN(c2ccc(Cl)cc2)CC1)c1ccc2c(c1)OCO2	19.4	-6.4	-0.7	-4.0
Nc1cc(Cl)nc(N/N=C/c2c(O)ccc3ccccc23)n1	23.4	13.3	1.4	91.0*
COc1ccccc1OCC(=O)N(Cc1nc(-c2ccc(Cl)cc2)no1)C(C)C	43.1	27.3	2.0	3.9
C=CCn1c(O)c(N=NC(=S)Nc2cccc(C)c2)c2ccccc21	-51.3	14.6	6.0	98.7*
COc1ccc(Nc2cc(C)nc(NCc3ccccc3)n2)cc1	62.6	/	/	/
COc1ccc(CCC(=O)Nc2ccccc2C(F)(F)F)cc1	9.7	1.4	2.5	-2.5
CCCCN(C)CCNC(=O)C(=O)c1c(C)[nH]c2ccccc12	1.5	-16.3	1.5	4.4
CCCCCCC1CC(CC(=O)Nc2ccc([N+](=O)[O-])cc2)C(=O)O1 (stereo unspecified)	94.8*	11.0	1.9	-6.9
Oc1ccc(/C=C/c2ccc3ccccc3n2)cc1	57.9	30.4	0.6	17.5
CCc1ccc(OCCCC(=O)NCc2ccccc2)cc1	3.0	-0.7	0.4	-2.6
O=C1CC(c2cccc(Br)c2)c2cc3c(cc2N1)CCC3 (stereo unspecified)	107.5*	87.2*	-1.6	2.8
O=C(c1sc2cc(F)ccc2c1Cl)N1CCN(c2ccccc2)CC1	67.8	65.5*	3.8	-2.2
O=C(NN=C1CCCCCCCCCCC1)c1ccncc1	1.9	-5.5	3.9	0.5
CC(C)CCc1noc(CN(C)CC2CCN(Cc3ccccc3)CC2)n1	-10.1	11.4	0.8	82.7*
COc1ccc(NC(=O)/C(C#N)=C/c2ncc([N+](=O)[O-])n2C)c(OC)c1	-37.3	/	/	/
Cc1[nH]c2ccccc2c1C(C[N+](=O)[O-])c1cccc(O)c1 (stereo unspecified)	18.4	14.0	0.9	14.0
Oc1ccc(-c2csc(-c3ccccc3)n2)cc1O	-92.3	4.6	-1.8	58.7*
Cc1[nH]c2ccccc2c1C(=O)CCl	-50.2	-31.2	0.6	99.0*
COc1ccc(/C=C2\SC(=S)N(CCCC(=O)Nc3ccccn3)C2=O)cc1OC	60.9	15.0	4.2	63.4*
SMILES	CHOP inhibitor	WT yeast gro inh	RAM network inh	L major viab
Nn1c(SCc2cccc(Br)c2)nnc1-c1ccncc1	2.4	/	/	/
O=C(Nc1cc2c(cc1Cl)OCCCO2)c1ccc(F)cc1	5.0	-11.1	2.6	-10.2
CCn1cc(CNCc2ccc(OCC(O)CN(C)Cc3ccccc3)cc2)cn1 (stereo unspecified)	-17.9	-12.0	-0.7	88.0*
Cc1nc(/C(=N/O)C(N)=O)cs1	10.8	/	/	/
Cc1ccc(/C(O)=C2\C(=O)C(=O)N(Cc3cccnc3)C2c2ccccc2[N+](=O)[O-])cc1 (stereo unspecified)	-1.8	-8.6	0.4	-10.1
COc1cc(/C=C(\NC(C)=O)C(=O)Nc2cccc(O)c2)ccc1OC(C)=O	2.9	-8.6	1.8	21.0
CCOC(=O)c1c(C)[nH]c(C(=O)OCCOc2ccc(Cl)cc2)c1C	72.4*	2.1	4.0	2.7
CCOC(=O)n1c(=O)n(Cc2ccccc2C)c2ccccc21	36.8	4.6	0.4	10.7
Cc1nc2c(N=Nc3ccccc3F)c(N)nn2c(N)c1C#N	2.2	3.9	7.3	13.6
CCNC(=S)N(Cc1ccco1)Cc1cc2cc3c(cc2[nH]c1=O)OCCO3	-6.1	-10.7	4.7	10.8
CC(C)CC(=O)NCCCCc1ccccc1	26.6	-3.6	0.4	3.3
O=C(N/N=C/c1ccccc1O)c1cc(=O)[nH]c2ccccc12	54.8	4.9	0.6	99.0*
Cc1ccc(NC(=S)N(CCCN2CCN(C)CC2)Cc2cccs2)cc1	-19.6	-7.5	-0.3	1.7
